Some test systems named below: DMPK; DYRK1A; DYRK1B; DYRK2; EGFR(E746-A750del); EGFR(G719C); EGFR(G719S); EGFR(L747-T751del,Sins); EGFR(L858R); EGFR(L858R,T790M); EGFR(L861Q); EGFR(S752-I759del); EGFR(T790M); EGFR.
Holding throughout (conditions): Compound Concentration (nM):1000
A further test relates to T1, DLK.
T1 construct: gene MAP3K12

A further test relates to T2, DMPK2.
T2 construct: gene CDC42BPG

The test system of the next test is T3, DRAK1.
T3 construct: gene STK17A

A further test concerns T4, DRAK2.
T4 construct: gene STK17B

Test [1] concerns EGFR(L747-E749del, A750P).
For test [2], the system named is EGFR(L747-S752del, P753S).
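Also: KINOMEscan scanMAX binding as percent activity remaining versus control; lower means stronger binding.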

Consider `COc1ccc2c(-c3ccnc(Nc4cccc(OC(F)(F)F)c4)n3)cnn2n1` [GW810372X], for which the “Percent Control” value is given as 92% in the test with DLK; 100% with DMPK2; 100% with DMPK; 81% with DRAK1; 100% in the test on DRAK2; 35% in the test with DYRK1A. For the same compound, the “Percent Control” value is on record as 13% in the test with DYRK1B; 45% in the test on DYRK2; 99% in the test with EGFR(E746-A750del); 97% with EGFR(G719C); 73% in the test on EGFR(G719S); 100% in test [1]. Moreover, the “Percent Control” value in test [2] is on record as 98%; in the test on EGFR(L747-T751del,Sins), 100%; in the test with EGFR(L858R), 100%; in the test with EGFR(L858R,T790M), 100%; in the test on EGFR(L861Q) it was 75%; in the test on EGFR(S752-I759del) it was 100%. Moreover, the “Percent Control” value with EGFR(T790M) turned out to be 82%; in the test with EGFR, 100%.

In the case of `CCc1ccc(Oc2nccc(-c3c(-c4ccc(F)cc4)ncn3C3CCNCC3)n2)cc1` [SB-242719], the “Percent Control” value in the test on DLK is reported as 100%; in the test on DMPK2, 2.1%; in the test on DMPK it was 100%; in the test with DRAK1, 77%; with DRAK2, 55%; with DYRK1A it was 95%. Besides, the “Percent Control” value in the test with DYRK1B worked out at 98%; in the test on DYRK2 it was 76%; in the test with EGFR(E746-A750del), 46%; in the test on EGFR(G719C), 69%; in the test with EGFR(G719S) it was 61%; in test [1] it was 48%. For the same compound, the “Percent Control” value is reported as 91% in test [2]; 71% in the test with EGFR(L747-T751del,Sins); 49% in the test on EGFR(L858R); 73% with EGFR(L858R,T790M); 58% with EGFR(L861Q); 85% in the test on EGFR(S752-I759del). The figures for the “Percent Control” value with EGFR(T790M) and with EGFR were 52% and 48%, respectively.

With `CCn1c(-c2nonc2N)nc2c(C#CC(C)(C)O)nc(OCCNC)cc21.Cl` [GSK949675], the “Percent Control” value in the test on DLK was 86%; with DMPK2, 100%; with DMPK it was 100%; in the test with DRAK1 it was 100%; with DRAK2 it was 100%; with DYRK1A it was 70%. For the same compound, the “Percent Control” value came out at 100% with DYRK1B; 87% in the test with DYRK2; 97% with EGFR(E746-A750del); 100% with EGFR(G719C); 100% in the test on EGFR(G719S); 92% in [1]. For the same compound, the “Percent Control” value (in test [2]; in the test with EGFR(L747-T751del,Sins); in the test on EGFR(L858R); with EGFR(L858R,T790M); in the test with EGFR(L861Q); with EGFR(S752-I759del)) was 100% each time. Also, the “Percent Control” value with EGFR(T790M) is 85%; in the test with EGFR it was 96%.

On to `CN(C)c1cc2c(Nc3ccc4c(cnn4Cc4ccccc4)c3)ncnc2cn1` [GW282974X], for which the “Percent Control” value in the test with DLK was 82%; in the test with DMPK2, 48%; in the test on DMPK, 95%; with DRAK1, 69%; in the test with DRAK2, 100%; in the test with DYRK1A it was 93%. Moreover, the “Percent Control” value in the test on DYRK1B was found to be 100%; in the test on DYRK2 it was 73%.

As to `NS(=O)(=O)c1ccc(N/N=C2\C(=O)Nc3ccc(-c4cnco4)cc32)cc1` [GW276655], the “Percent Control” value is reported as 100% in the test with DLK; 94% in the test with DMPK2; 72% in the test with DMPK; 60% with DRAK1; 36% in the test with DRAK2; 2.5% in the test with DYRK1A. Also, the “Percent Control” value in the test with DYRK1B is 79%; with DYRK2, 4%; in the test with EGFR(E746-A750del), 100%; in the test on EGFR(G719C), 83%; in the test on EGFR(G719S), 76%; in test [1] it was 100%. Moreover, the “Percent Control” value in [2] is recorded as 100%; in the test on EGFR(L747-T751del,Sins), 89%; with EGFR(L858R), 72%; with EGFR(L858R,T790M), 66%; with EGFR(L861Q), 79%; with EGFR(S752-I759del) it was 70%. Also, the “Percent Control” value is on record as 66% in the test on EGFR(T790M) and 87% in the test with EGFR.

On to `Cl.O=S1CCN(Cc2ccc(-c3ccc4ncnc(Nc5ccc(OCc6ccccc6)c(F)c5)c4c3)o2)CC1` [GW576924A], for which the “Percent Control” value is given as 90% with DLK; 100% in the test with DMPK2; 100% in the test on DMPK; 100% in the test with DRAK1; 100% in the test with DRAK2; 100% in the test on DYRK1A. In addition, the “Percent Control” value in the test on DYRK1B turned out to be 100%; with DYRK2, 91%; in the test with EGFR(E746-A750del), 14%; with EGFR(G719C) it was 0%; in the test on EGFR(G719S) it was 2.2%; in test [1], 1.3%. For the same compound, the “Percent Control” value in test [2] was found to be 5.9%; with EGFR(L747-T751del,Sins), 42%; in the test with EGFR(L858R), 0.3%; in the test on EGFR(L858R,T790M) it was 100%; in the test on EGFR(L861Q), 0%; in the test with EGFR(S752-I759del) it was 1.4%. Besides, the “Percent Control” value in the test on EGFR(T790M) is recorded as 46%; with EGFR, 0.5%.

Consider `COc1ccc2[nH]c3c4[nH]c5ccc(OC)cc5c4c4c(c3c2c1)C(=O)NC4=O` [GW296115X], for which the “Percent Control” value is on record as 77% in the test with DLK; 84% with DMPK2; 56% with DMPK; 0.4% in the test on DRAK1; 2.2% in the test on DRAK2; 48% in the test with DYRK1A. Further, the “Percent Control” value is given as 79% in the test with DYRK1B; 50% with DYRK2; 20% in the test with EGFR(E746-A750del); 64% with EGFR(G719C); 57% with EGFR(G719S); 24% in test [1]. Moreover, the “Percent Control” value came to 49% in [2]; 44% with EGFR(L747-T751del,Sins); 50% in the test with EGFR(L858R); 35% in the test with EGFR(L858R,T790M); 71% in the test with EGFR(L861Q); 68% in the test with EGFR(S752-I759del). In addition, the “Percent Control” value is reported as 45% with EGFR(T790M) and 51% in the test with EGFR.

Consider `Cl.O=C(Nc1ccc(Oc2ccc3[nH]c(NC(=O)c4ccco4)nc3c2)cc1)Nc1cc(C(F)(F)F)ccc1F` [GW683134A], for which the “Percent Control” value stood at 86% in the test on DLK; 82% with DMPK2; 100% in the test on DMPK; 100% with DRAK1; 100% in the test with DRAK2; 100% with DYRK1A. In addition, the “Percent Control” value in the test on DYRK1B is on record as 93%; in the test with DYRK2, 83%; with EGFR(E746-A750del) it was 92%; in the test on EGFR(G719C), 100%; with EGFR(G719S), 92%; in [1], 69%. Moreover, the “Percent Control” value in [2] came out at 78%; in the test on EGFR(L747-T751del,Sins) it was 100%; in the test on EGFR(L858R), 91%; in the test with EGFR(L858R,T790M) it was 100%; with EGFR(L861Q) it was 89%; in the test with EGFR(S752-I759del), 97%. Also, the “Percent Control” value in the test on EGFR(T790M) is recorded as 84%; in the test on EGFR, 92%.

Consider `CC1=C(C(=O)Nc2ccc3[nH]ncc3c2)C(c2ccc3ccccc3c2)CC(=O)N1` (centres unmarked) [GSK270822A], for which the “Percent Control” value in the test on DLK worked out at 68%; in the test with DMPK2, 94%; in the test with DMPK, 100%; in the test with DRAK1, 95%; in the test on DRAK2 it was 84%; with DYRK1A it was 92%. Further, the “Percent Control” value was determined as 83% in the test on DYRK1B; 66% in the test on DYRK2; 100% with EGFR(E746-A750del); 53% in the test with EGFR(G719C); 100% in the test with EGFR(G719S); 100% in test [1]. Besides, the “Percent Control” value worked out at 100% in [2]; 100% in the test with EGFR(L747-T751del,Sins); 100% in the test with EGFR(L858R); 55% in the test on EGFR(L858R,T790M); 83% in the test on EGFR(L861Q); 100% in the test with EGFR(S752-I759del). Further, the “Percent Control” value in the test on EGFR(T790M) is on record as 56%; in the test on EGFR, 100%.

As for `Cl.O=C(Nc1ccc(Oc2ccc3[nH]c(NC(=O)c4ccccc4)nc3c2)cc1)Nc1cc(C(F)(F)F)ccc1F` [GW709042A], the “Percent Control” value in the test on DLK was 77%; in the test on DMPK2 it was 86%; with DMPK, 100%; with DRAK1, 100%; in the test on DRAK2, 100%; in the test on DYRK1A, 100%. The “Percent Control” value with DYRK1B is 100%; in the test with DYRK2, 97%; in the test on EGFR(E746-A750del) it was 94%; in the test with EGFR(G719C), 71%; with EGFR(G719S), 57%; in test [1], 100%. Further, the “Percent Control” value in [2] was determined as 91%; with EGFR(L747-T751del,Sins), 82%; in the test on EGFR(L858R) it was 100%; with EGFR(L858R,T790M), 93%; in the test on EGFR(L861Q), 60%; in the test with EGFR(S752-I759del), 87%. The “Percent Control” value with EGFR(T790M) came to 82%; in the test with EGFR, 100%.
